# Most compounds without a hit are left out; they make up all but 3.5% or so of the library.
# BoNT-A LC inh2: BoNT/A light chain protease inhibitors, primary screen, biochemical, flow cytometry, MLPCN library; Botulinum neurotoxin type A light chain protease (Clostridium botulinum A str. ATCC 3502); multiplex microsphere protease substrate cleavage; inhibition, % at 10 µM; 0.17% of 360,000 active; AID 588499, 2011; note: plate controls were buffer without enzyme for full effect and enzyme alone for no effect
# BoNT-F LC inh: BoNT/F light chain protease inhibitors, primary screen, biochemical, flow cytometry, MLPCN library | Multiplex microsphere protease cleavage assay | 0.22% of 360,000 active | Botulinum neurotoxin type F light chain protease (Clostridium botulinum) | inhibition, % at 10 µM; in the data active = inhibition above about 35%, passing the limit was not always enough; inconclusive = no clear call, values can overlap the other calls; note: plate controls were buffer without enzyme for full effect and enzyme alone for no effect
# Anthrax LF inh2: Bacillus anthracis LF protease inhibitors, primary screen, biochemical, multiplex microsphere, MLPCN library; multiplex microsphere protease cleavage assay; Lethal factor (Bacillus anthracis), P15917; inhibition, % at 10 µM; 0.12% of 360,000 active; note: plate controls were buffer without enzyme for full effect and enzyme alone for no effect
# Bead autofluor: flagged as autofluorescent in microsphere protease counterscreen; compound autofluorescence counterscreen, microsphere flow cytometry; hits give high values; fluorescence intensity (test concentration not listed); 3.1% of 360,000 active; in the data active = fluorescence intensity above about 16000; inconclusive = no clear call, values can overlap the other calls
# Starred values were filed as active, the others as inactive; ? = inconclusive. Cut-off read from the data, not from the text of the source, unless noted: active = inhibition above about 30%; inconclusive = no clear call, values can overlap the other calls; inactive = below that.
SMILES,BoNT-A LC inh2,BoNT-F LC inh,Anthrax LF inh2,Bead autofluor
CN(C)S(=O)(=O)c1cccc(C(=O)Nc2n[nH]c(C(F)(F)F)n2)c1,-4.0,0.7,-3.4,6345
Cc1ccc(S(=O)(=O)N(C(=N)N)c2nc(N(C)C)nc(N(C)C)n2)cc1,-2.8,?,3.4,4141
CN(C)c1ccc(-c2noc(C3CCN(S(=O)(=O)c4cccc(Cl)c4)CC3)n2)cc1,?,-10.8,-6.4,17481*
Cc1nn(C)c2nc(-c3cccs3)cc(C(F)(F)F)c12,0.7,2.0,-2.2,3340
CCNC(=O)C1(C)CCCCN1Cc1ccc(C#N)cc1 (stereo not drawn),-0.3,-7.6,-5.9,2932
CCOC(=O)NC1(C(F)(F)F)NC(=O)N(Cc2ccco2)C1=O (stereo not drawn),?,-0.2,1.9,16624*
O=C(COC(=O)c1cn(-c2ccccc2)nc1-c1ccccc1)c1cccc([N+](=O)[O-])c1,-0.6,-5.2,-4.7,16553*
CCOc1ccc(NC(=O)c2nnn(CC(=O)Nc3ccccc3OC)c2N)cc1,1.4,36.0*,0.3,4588
COC(=O)CSc1nnc(C)n1-c1cccc(C#N)c1,-5.8,-6.6,-0.9,17539*
CCOc1cccc(CNCCNC(=O)c2nonc2N)c1,0.0,-5.3,0.7,22612*
CCOc1ccc(CN2CCC(=O)NC2=O)cc1,5.6,4.3,-9.4,17829*
Cc1[nH]c(=O)c(C#N)c2c1CCCC2,4.0,3.6,-2.3,22068*
COc1ccc(-n2c(C)c(C)c3c(NCCCO)ncnc32)cc1,-4.5,-11.5,-7.2,4025
O=C(NNc1nc(-c2ccccc2)cs1)c1ccccc1,0.5,-3.1,-10.8,22139*
COc1ccc(N2C(=O)CC(N3CCN(c4ccc(S(C)(=O)=O)cc4)CC3)C2=O)cc1 (stereo not drawn),2.2,-1.3,-0.7,18815*
CC(=O)N(Cc1cc2cc(C)c(C)cc2n2nnnc12)CC1COCCO1 (stereo not drawn),1.5,1.7,-0.6,22636*
CCOc1ccc(-c2nnn(CCC(=O)O)n2)cc1OC,1.0,1.2,-1.7,21762*
C[C@@H](NC(=O)c1ncn(Cc2ccccc2)c1C(=O)N[C@H](C)c1ccccc1)c1ccccc1,-0.4,-1.2,-3.4,4030
CCN(C(=O)c1ccc(NC(C)=O)cc1)c1ccccc1,4.1,2.7,0.2,21341*
CCCCSc1nc(N)c(C#N)c(-c2cccs2)c1C#N,3.2,1.6,-0.6,19876*
Cc1ccc(OCC(=O)N2CCN(C(=O)c3ccco3)CC2)cc1,-0.8,-5.6,-3.9,3896
CN=C(Nc1cc(C)nn1-c1ccccc1)c1ccccc1F,-1.5,-2.9,-1.4,23781*
C/C(=N\NC(=O)c1ccc(-n2cnnn2)cc1)c1ccc(Cl)cc1,5.1,5.5,2.3,4326
O=C(COc1coc(CN2CCCc3ccccc32)cc1=O)Nc1ccc([N+](=O)[O-])cc1,0.3,-7.2,0.5,5916
O=C(CN(CCN1CCOCC1)C(=O)Cn1nnc(-c2ccc(F)cc2)n1)NC1CCCCC1,-0.1,3.9,-1.7,9649
SMILES,BoNT-A LC inh2,BoNT-F LC inh,Anthrax LF inh2,Bead autofluor
Nc1[nH]ncc1-c1ccc(Cl)cc1,-0.8,-4.5,-3.5,4614
CC1(C)CC(Cc2ccc(C(=O)c3ccccc3)cc2)N(C(=O)OC(C)(C)C)N1 (stereo not drawn),-0.1,6.1,3.0,3584
CCNC(=O)C1(C)CCN(C(=O)c2ccc(OC)c(OC)c2)C1 (stereo not drawn),-0.1,0.1,1.9,3513
Cc1cc(C)c(C#N)c(Nc2ccccc2F)n1,-0.4,0.7,-6.7,4309
CC(C)(C)OC(=O)N1CCC(C(=O)Nc2ccc(C(=O)NCCc3ccccc3)cc2)CC1,0.5,2.2,1.3,2985
CCn1c(SCC(=O)OC)nnc1-c1c[nH]c2ccccc12,0.3,-2.2,-1.5,5256
O=C(/C=C/c1cc([N+](=O)[O-])ccc1OC(F)F)Nc1cccc2ccccc12,-0.4,-5.6,1.2,2795
Cc1nc(C(=O)Nc2cccc(Cl)c2)nn1-c1cc(OC(C)C)c(Cl)cc1Cl,?,-4.1,0.5,23251*
Cc1ccc(S(=O)(=O)Nc2ccc(S(=O)(=O)Nc3nccs3)cc2)cc1C,0.6,-5.3,1.5,3831
